Data as given in the supplement of paper PMC9942566.
± gives the standard deviation of the averaged measurements.

system: Serratia marcescens K904 PosmB-luxCDABE reporter (pMQ747); assay: PosmB-lux reporter fold induction (RLU/OD600 relative to no-compound control), highest over Biolog concentrations; higher = stronger Rcs reporter activation; details: Biolog plate: PM15; well positions: G5-8; wild type K904; 4 h
Protocol: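 Serratia marcescens K904 (wild type) or its isogenic ΔrcsB mutant, carrying the Rcs-dependent PosmB-luxCDABE reporter plasmid pMQ747, was grown in LB at OD600 0.1 in Biolog Phenotype MicroArray plates PM11-20 for 4 h at 30-32°C. Each compound is present at 3-4 proprietary concentrations (not stated); per the Fig. S1 legend the value given is the highest fold over those wells. Three independent trials.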

SMILES | PosmB-lux reporter fold induction
[N-]=[N+]=[N-] [Sodium azide] | 34 ± 10

same assay, conditions: Biolog plate: PM18; well positions: E9-12; wild type K904; 4 h

SMILES | PosmB-lux reporter fold induction
[Cl][Sb]([Cl])[Cl] [antimony (III) chloride] | 0.722 ± 0.067
